Laboratory results published in PubChem BioAssay AID1159580 (chemical genetic matrix, 2015).
About 2,000 (36%) of roughly 5,500 compounds were called active. Another 18% or so got no clear call; they are omitted. Cut-off read from the data, not from the text of the source: active = normalized growth mostly below about 0.91 (no sharp cut-off); inconclusive = no clear call, values can overlap the other calls; inactive = mostly above about 0.92. This is one part of the list.

Test: chemical genetic growth profiling, strain panel (AID 1159580);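 note: tested at 20 µM; growth read once vehicle control cultures reached saturation at 30 °C; 1 = growth at the plate median or of vehicle wells; lower values mean less growth of the strain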
Settings: growth OD

Measured: normalized growth

O=C(O)c1cc(O)c(O)c(O)c1
inactive: S. cerevisiae deletion strains, locus YJR066W, strain TOR1, hits give low values 0.929 | S. cerevisiae deletion strains, locus YKL009W, strain mrt4, hits give low values 1.03 | S. cerevisiae deletion strains, locus YKL068W, hits give low values 1 | S. cerevisiae deletion strains, locus YKL085W, strain MDH1 (second series), hits give low values 1.03 | S. cerevisiae deletion strains, locus YKL085W, strain MDH1, hits give low values 1.03 | S. cerevisiae deletion strains, locus YKL160W, strain elf1, hits give low values 1.05 | S. cerevisiae deletion strains, locus YKR001C, strain vps1, hits give low values 1.07 | S. cerevisiae deletion strains, locus YKR026C, strain gcn3, hits give low values 1.02 | S. cerevisiae deletion strains, locus YKR091W, strain srl3, hits give low values 1.01 | S. cerevisiae deletion strains, locus YLL001W, strain dnm1, hits give low values 0.997 | S. cerevisiae deletion strains, locus YLL026W, hits give low values 1 | S. cerevisiae deletion strains, locus YLL041C, strain sdh2, hits give low values 1.04 | S. cerevisiae deletion strains, locus YLR027C, strain aat2, hits give low values 1.04 | S. cerevisiae deletion strains, locus YLR058C, strain SHM2, hits give low values 1.06 | S. cerevisiae deletion strains, locus YLR102C, strain apc9, hits give low values 1.02 | S. cerevisiae deletion strains, locus YLR113W, strain HOG1, hits give low values 0.985 | S. cerevisiae deletion strains, locus YLR221C, strain rsa3, hits give low values 0.981 | S. cerevisiae deletion strains, locus YLR258W, strain gsy2, hits give low values 1.05 | S. cerevisiae deletion strains, locus YLR262C, strain YPT6 (second series), hits give low values 1.03 | S. cerevisiae deletion strains, locus YLR262C, strain YPT6, hits give low values 1.26 | S. cerevisiae deletion strains, locus YLR268W, strain sec22, hits give low values 1.04 | S. cerevisiae deletion strains, locus YLR320W, strain mms22, hits give low values 1.02 | S. cerevisiae deletion strains, locus YLR330W, strain CHS5, hits give low values 1.03 | S. cerevisiae deletion strains, locus YLR342W, strain FKS1 (second series), hits give low values 1.05 | S. cerevisiae deletion strains, locus YLR342W, strain FKS1, hits give low values 1.03 | S. cerevisiae deletion strains, locus YLR357W, strain rsc2, hits give low values 1.06 | S. cerevisiae deletion strains, locus YLR370C, strain arc18, hits give low values 1.02 | S. cerevisiae deletion strains, locus YLR371W, strain rom2, hits give low values 1.05 | S. cerevisiae deletion strains, locus YLR384C, strain iki3, hits give low values 1.02 | S. cerevisiae deletion strains, locus YLR418C, strain cdc73, hits give low values 1.11 | S. cerevisiae deletion strains, locus YML016C, strain PPZ1, hits give low values 1.03 | S. cerevisiae deletion strains, locus YML032C, strain rad52, hits give low values 1.03 | S. cerevisiae deletion strains, locus YML120C, strain ndi1, hits give low values 1.01 | S. cerevisiae deletion strains, locus YML124C, strain tub3, hits give low values 1.02 | S. cerevisiae deletion strains, locus YMR058W, strain fet3, hits give low values 1.01 | S. cerevisiae deletion strains, locus YMR078C, strain ctf18, hits give low values 1.03 | S. cerevisiae deletion strains, locus YMR125W, strain sto1, hits give low values 1.03 | S. cerevisiae deletion strains, locus YMR129W, hits give low values 1.03 | S. cerevisiae deletion strains, locus YMR205C, strain PFK2, hits give low values 1.06 | S. cerevisiae deletion strains, locus YMR223W, strain ubp8, hits give low values 1.02 | S. cerevisiae deletion strains, locus YMR231W, strain pep5, hits give low values 1.01 | S. cerevisiae deletion strains, locus YMR307W, strain GAS1, hits give low values 1.24 | S. cerevisiae deletion strains, locus YNL067W, strain RPL9B, hits give low values 1.02 | S. cerevisiae deletion strains, locus YNL071W, strain lat1, hits give low values 1.06 | S. cerevisiae deletion strains, locus YNL183C, strain NPR1, hits give low values 0.933 | S. cerevisiae deletion strains, locus YNL209W, strain ssb2, hits give low values 1.01 | S. cerevisiae deletion strains, locus YNL233W, strain BNI4, hits give low values 1.08 | S. cerevisiae deletion strains, locus YNL248C, strain rpa49, hits give low values 1.08 | S. cerevisiae deletion strains, locus YNL250W, strain rad50, hits give low values 1.05 | S. cerevisiae deletion strains, locus YNL271C, strain bni1, hits give low values 1.01 | S. cerevisiae deletion strains, locus YNL298W, strain CLA4, hits give low values 1.01 | S. cerevisiae deletion strains, locus YNL307C, strain MCK1, hits give low values 1.03 | S. cerevisiae deletion strains, locus YNL322C, strain KRE1 (second series), hits give low values 1.03 | S. cerevisiae deletion strains, locus YNR049C, strain mso1, hits give low values 1.01 | S. cerevisiae deletion strains, locus YNR052C, strain pop2, hits give low values 1.01 | S. cerevisiae deletion strains, locus YOL006C, strain TOP1, hits give low values 1.36 | S. cerevisiae deletion strains, locus YOL012C, strain htz1 0.913 | S. cerevisiae deletion strains, locus YOL147C, strain pex11, hits give low values 1.02 | S. cerevisiae deletion strains, locus YOR001W, strain rrp6, hits give low values 0.981 | S. cerevisiae deletion strains, locus YOR061W, strain CKA2, hits give low values 1.04 | S. cerevisiae deletion strains, locus YOR069W, strain VPS5, hits give low values 1.03 | S. cerevisiae deletion strains, locus YOR070C, strain gyp1, hits give low values 1.02 | S. cerevisiae deletion strains, locus YOR080W, strain dia2, hits give low values 1.01 | S. cerevisiae deletion strains, locus YOR083W, strain WHI5, hits give low values 0.995 | S. cerevisiae deletion strains, locus YOR106W, strain vam3, hits give low values 1.05 | S. cerevisiae deletion strains, locus YOR136W, strain idh2, hits give low values 1.02 | S. cerevisiae deletion strains, locus YOR144C, strain elg1, hits give low values 1.01 | S. cerevisiae deletion strains, locus YOR184W, strain ser1, hits give low values 1.05 | S. cerevisiae deletion strains, locus YOR231W, strain MKK1, hits give low values 0.971 | S. cerevisiae deletion strains, locus YOR265W, strain rbl2, hits give low values 1 | S. cerevisiae deletion strains, locus YOR270C, strain vph1, hits give low values 1.17 | S. cerevisiae deletion strains, locus YOR290C, strain snf2, hits give low values 1.05 | S. cerevisiae deletion strains, locus YOR316C, strain cot1, hits give low values 1.02 | S. cerevisiae deletion strains, locus YPL051W, strain arl3, hits give low values 1.04 | S. cerevisiae deletion strains, locus YPL055C, strain LGE1, hits give low values 1.1 | S. cerevisiae deletion strains, locus YPL078C, strain atp4, hits give low values 1.05 | S. cerevisiae deletion strains, locus YPL106C, strain sse1, hits give low values 1.06 | S. cerevisiae deletion strains, locus YPL240C, strain hsp82, hits give low values 1.01 | S. cerevisiae deletion strains, locus YPL256C, strain CLN2, hits give low values 0.968 | S. cerevisiae deletion strains, locus YPR119W, strain clb2, hits give low values 1.05 | S. cerevisiae deletion strains, locus YPR141C, strain kar3, hits give low values 1.02 | S. cerevisiae deletion strains, locus YPR163C, strain tif3, hits give low values 1.03 | S. cerevisiae deletion strains, locus YPR167C, strain met16, hits give low values 1.05 | S. cerevisiae deletion strains, strain wtn01, hits give low values 1.03 | S. cerevisiae strains, strain wild type, hits give low values 1.07
active: S. cerevisiae deletion strains, locus YLR039C, strain RIC1, hits give low values 1.34 [resistant]
